Screening results from PubChem.
ClpP mod = qHTS Assay for Activators of ClpP; ATP-dependent Clp protease proteolytic subunit (Bacillus subtilis (strain 168)), P80244; purified B. subtilis ClpP, FRET peptide cleavage, 20 min; Potency, µM (titrated, usually from 57.5 µM), for inactives: top-dose activity change, negative = active; actives 1.9% (n = 340,000); AID 651965, 2013; active = well fitted falling curve with a large enough effect; inconclusive = small, poorly fitted or top-dose-only effect; inactive = no such curve, though single readings can be large or run the other way; also: potency is read from the fitted curve at half-maximal effect; the source files actives as falling curves though it sought activators and does not explain the sign; nearly all actives have a fitted effect of over 65% in size
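Buffer: 100 mM Tris/HCl pH8, 100 mM KCl, 0.05% low protease BSA, 2.5% glycerol, 0.01% Tween-20. ClpP 10 microg/mL final; 20 min RT; delta FRET normalized to ADEP and DMSO controls.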
ASM inhibitor = Inhibitors of Secretory Acid Sphingomyelinase (S-ASM): qHTS | Potency, µM (highest dose often 57.5 µM), inactives show top-dose activity change, negative = inhibition, most hits filed as inhibitors | actives 0.006% (n = 340,000) | placental ASM, HMU-PC fluorogenic substrate, 60 min | AID 504937, 2011; also: potency is read from the fitted curve at half-maximal effect
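qHTS format. ASM enzyme prepared from human placenta hydrolyses the fluorogenic substrate HMU-PC0 (9 uM final) over 60 min at 37 °C after a 10 min compound preincubation.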
RGS4 inhibitor = Inhibitors of Regulator of G Protein Signaling (RGS) 4: qHTS; Regulator of G-protein signaling 4 (Homo sapiens), P49798; Transcreener GDP fluorescence polarization, RGS4-accelerated GTP hydrolysis; Potency, µM (titrated, usually from 114 µM), without a hit: at the highest dose activity change, negative = inhibition, usual class: inhibitors; actives 0.039% (n = 390,000); AID 504845, 2011; also: potency is read from the fitted curve at half-maximal effect; % is scaled to controls: 0 for no effect and ±100 for the full control effect; nearly all actives have a fitted effect of over 75% in size
Target sequence (P49798 whole entry, looked up): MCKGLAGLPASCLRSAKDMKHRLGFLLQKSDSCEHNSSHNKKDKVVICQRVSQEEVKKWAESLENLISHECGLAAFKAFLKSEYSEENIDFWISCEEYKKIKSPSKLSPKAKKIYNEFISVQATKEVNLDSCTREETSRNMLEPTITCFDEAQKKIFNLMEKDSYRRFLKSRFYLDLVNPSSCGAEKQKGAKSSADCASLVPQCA
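MLSMR compounds (23 nl, pin-transferred) preincubated 10 min at room temperature with a 500nM (2x) first reagent, then RGS4 at 900nM (2x) plus Transcreener GDP mix added; fluorescence polarization (620/688 nm) read before and after 90 min at 30 °C.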
LDHA block = qHTS assay for inhibitors of human lactate dehydrogenase. AID 1347041, 2019. actives 0.15% (n = 480,000). activity change, % (values are at about 110 or 230 µM). purified LDHA, NADH/diaphorase-resazurin fluorescence; hits give low values; in the data active = activity change below about -30%; inconclusive = mostly about -25% to -30%;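 also: plate controls were DMSO wells for no effect and wells without enzyme for full effect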
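Human LDH5 (2 nM) was incubated with 0.06 mM NADH and 0.2 mM pyruvate for 5 min at room temperature in Tris pH 7.4. Remaining NADH was coupled through diaphorase/resazurin, and resorufin fluorescence was read at 0 and 20 min.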
Mito fusion act = qHTS Assay for Small Molecule Inhibitors of Mitochondrial Division or Activators of Mitochondrial Fusion | actives 0.23% (n = 320,000) | S. cerevisiae fusion-defective mutant growth rescue, CellTiterGlo 48 h | Potency, µM (doses to about 46.1 µM), without a hit: at the top dose growth rescue (activation), actives largely listed as activators; also: potency is read from the fitted curve at half-maximal effect; % of control where 0% means no effect; nearly all actives have a fitted effect of over 45% in size
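Read-out: ATP-based luminescence (CellTiterGlo, 10 min ambient) reporting growth of fusion-defective ts yeast after 48 hours at 37C on glycerol/ethanol YPEG medium in the presence of compound.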
IDH1 R132H inh = qHTS for Inhibitors of mutant isocitrate dehydrogenase 1 (IDH1): qHTS | Isocitrate dehydrogenase [NADP] cytoplasmic (Homo sapiens), O75874 | actives 0.093% (n = 390,000) | IDH1-R132H enzyme, NADPH consumption, diaphorase/resazurin fluorescence | AID 602179, 2012 | Potency, µM (highest dose often 76.6 µM), for the others: at the top dose activity change, negative = inhibition, actives largely listed as inhibitors; also: potency is read from the fitted curve at half-maximal effect; % is scaled to controls: 0 for no effect and ±100 for the full control effect; nearly all actives have a fitted effect of over 65% in size
Target sequence (O75874 whole entry R132H, stated change not applied): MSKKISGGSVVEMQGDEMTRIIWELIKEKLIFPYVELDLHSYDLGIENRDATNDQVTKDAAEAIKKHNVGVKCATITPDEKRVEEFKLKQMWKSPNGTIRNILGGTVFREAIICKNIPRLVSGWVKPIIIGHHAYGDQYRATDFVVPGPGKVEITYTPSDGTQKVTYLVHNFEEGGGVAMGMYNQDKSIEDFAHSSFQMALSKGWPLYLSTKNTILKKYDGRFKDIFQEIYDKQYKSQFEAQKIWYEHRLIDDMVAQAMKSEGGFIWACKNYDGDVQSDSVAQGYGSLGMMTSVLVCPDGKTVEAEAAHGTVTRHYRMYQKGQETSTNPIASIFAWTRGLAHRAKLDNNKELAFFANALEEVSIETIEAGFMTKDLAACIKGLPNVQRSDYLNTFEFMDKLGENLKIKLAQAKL
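IDH1-R132H (0.5 ug/mL dispensed) in pH 7.5 Tris buffer was preincubated 30 min with compound, then given a substrate mix of 0.016 mM NADPH and 2 mM alpha-KG for 80 min at room temperature; remaining NADPH was read by diaphorase/resazurin fluorescence.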
The depositor's hits bear a star; u = inconclusive; x = no result given; [ ] = dose if it differs, or a comment. This excerpt belongs to a sample that is enriched for hits. Unless noted, calls follow the shape of the dose curve; as a rule, active = well fitted curve in the direction sought with a large enough effect; inconclusive = small, poorly fitted or top-dose-only effect, or another doubt; inactive = no such curve, though single readings can be large; an effect the other way counts as inactive or inconclusive.

SMILES	ClpP mod	ASM inhibitor	RGS4 inhibitor	LDHA block	Mito fusion act	IDH1 R132H inh
COc1cc2[nH]c(=O)n(CCCC(=O)NC3CCCCC3)c(=O)c2cc1OC	1%	-2%	-19%	1	7%	2%
O=C1c2cccc3cccc(c23)C(=O)N1c1cccnc1	16µM*	2%	8%	4	-7%	0%
COc1cc(NC(=O)Nc2c(NC3CCCCC3)c3ccccc3oc2=O)cc(OC)c1	x	x	x	-11	x	x
COc1ccc(CN(Cc2cc3cc4c(cc3[nH]c2=O)OCO4)C(=O)NC2CCCCC2)cc1	22µM*	33%	-11%	-7	3%	-10%
O=C(NCc1ccccc1Cl)c1ccc(S(=O)(=O)Nc2cccc(C(F)(F)F)c2)cc1	20µM*	-3%	39%	-5	-4%	-4%
Cc1ccc2nc(-c3cccs3)c(Nc3c(C)cccc3C)n2c1	28µM*	x	-6%	0	x	u
Cc1ccc(C)c(S(=O)(=O)c2nnn3c2nc(NC2CCCC2)c2sccc23)c1	32µM*	x	6%	1	x	-20%
CCCn1c(SCC(=O)Nc2ccc(C)c(F)c2)nc(O)cc1=O	x	x	x	11	x	x
CC(C)CNC(=O)CSc1nc2scc(-c3ccccc3)c2c(=O)[nH]1	22µM*	-1%	-10%	0	-1%	2%
COc1ccccc1/C=C/C(=O)OC(C)CN1CCOCC1 (stereo not drawn)	32µM*	-3%	-24%	1	0%	4%
Cc1ccc(S(=O)(=O)NCc2ccccc2)cc1C(=O)N(C)Cc1ccccc1F	16µM*	-1%	39%	-3	4%	2%
CC(=O)Nc1ccc(Nc2cc(C)nc3c(-c4ccccc4)cnn23)cc1	-1%	17%	-12%	-1	14µM*	-4%
O=C(NCc1ccc2c(c1)OCO2)c1ccc(COc2cc(Cl)ccc2Cl)o1	-3%	-9%	u	5	14µM*	5%
COc1ccc2c(c1OC)CCC2=O	28µM*	-3%	-25%	0	-1%	7%
O=C(Nc1ccc(-c2nc3cc(Cl)ccc3o2)cc1)C1CCCO1 (stereo not drawn)	28µM*	3%	24%	-6	16%	-2%
CCCCNc1nc(-c2ccccc2)c(C(=O)OCC)cc1C#N	u	56%	-19%	6	7%	11%
CC1(C)CC(=O)C2=C(C1)c1c(ccc3ccccc13)NC2c1ccncc1 (stereo not drawn)	x	x	x	-5	x	x
CCCOc1ccc(-c2nc(C#N)c(N3CCN(CC)CC3)o2)cc1	28µM*	-3%	-16%	-1	-7%	4%
Fc1ccc(-n2cc(CNCCc3ccncc3)c(-c3ccccc3Cl)n2)cc1	0%	5%	-5%	-3	-4%	5%
CCCN1CCN(C(c2cc3cc(OCC)ccc3[nH]c2=O)c2nnnn2C2CCCCC2)CC1 (stereo not drawn)	28µM*	186%	-2%	-2	4%	0%
Fc1cccc2sc(Nc3nc4ccccc4s3)nc12	-5%	70%	-9%	-5	-13%	3%
CCc1ccc2[nH]c(=O)c(CN(Cc3ccccc3)Cc3nnnn3Cc3ccccc3)cc2c1	25µM*	x	u	4	x	x
COc1ccc(C)cc1NC(=O)CNC(=O)CNc1cccc(Cl)c1F	x	x	x	3	x	x
CN(C)CCSc1nc(N2CCOCC2)c2c(c1C#N)CCCC2	x	x	x	2	x	x
O=C(Nc1ccc(F)cc1)N(Cc1ccco1)Cc1cc2cc3c(cc2[nH]c1=O)OCO3	32µM*	5%	-7%	-10	0%	-1%
SMILES	ClpP mod	ASM inhibitor	RGS4 inhibitor	LDHA block	Mito fusion act	IDH1 R132H inh
Cc1ccc(S(=O)(=O)N2CCN(C(=O)COC(=O)C3CCC3)CC2)c(C)c1	25µM*	x	3%	-3	6%	2%
COC(=O)CN(C(=O)CSc1nnc(-c2cccc(OC)c2)o1)c1ccc(OC)cc1	16µM*	-4%	0%	4	-31%	2%
COc1ccc(OC)c(CNC(=O)C2CCN(c3nnc(N4CCCCC4=O)s3)CC2)c1	x	x	x	-11	x	x
COc1cccc(NC(=O)CN(C)C(=O)Cc2cccc3ccccc23)c1	-1%	-2%	10%	0	5%	-6%
CCC(=O)NC(=S)Nc1ccccc1F	13µM*	6%	-4%[11.4 µM]	-5	-12%	-2%
CC(OC(=O)c1ccccc1NCc1ccco1)C(=O)Nc1ncc(Cl)cc1Cl (stereo not drawn)	32µM*	491%	5%	-2	2%	0%
CC1c2cc3c(cc2CCN1S(=O)(=O)c1cc(Cl)ccc1Cl)OCCCO3 (stereo not drawn)	x	x	x	4	x	x
COc1ccc(OCCC(=O)OCC(=O)NC2CCCCC2)cc1	1%	3%	-9%	-1	x	10%
COc1ccc(-c2noc(CNC(=O)c3cc4cccc(OC)c4o3)n2)cc1	x	x	x	11	x	x
O=[N+]([O-])c1ccccc1/C=N/OCc1c(F)cccc1Cl	x	x	x	0	x	x
CCN(CC)CCN(Cc1cc2cc3c(cc2[nH]c1=O)OCCO3)C(=O)NC1CCCCC1	25µM*	34%	0%	-1	0%	10%
CCOC(=O)c1c(-c2ccc(F)cc2)csc1NC(=O)CCN1CCOCC1	1%	-1%	-2%	-10	11µM*	13%
COc1cc(/C=C2\SC(=Nc3ccc(Cl)c(C(=O)O)c3)NC2=O)c(Br)c(Br)c1O	x	-18%	u	-33*	4%	17%
CCOC(=O)C(=CNc1ccc(N2CCCCC2)c(S(=O)(=O)Nc2ccccc2OC)c1)C(=O)OCC	18µM*	0%	u	-3	x	9%
O=C(CN1CCCCCC1)Nc1cc([N+](=O)[O-])ccc1Cl	x	-2%	7%	12	-8%	1%
CC(=O)c1c(C(C)=O)c(C)n(-c2ccc(Br)cc2)c1C	x	x	x	11	x	x
COC(=O)c1c(C)[nH]c(C(=O)N2CCCC2c2ccccc2)c1C (stereo not drawn)	x	x	x	-2	x	x
O=C(Nc1cccc(S(=O)(=O)NC2=NCCC2)c1)c1cccc(Br)c1	x	x	x	1	x	x
Cc1ccc(CNC(=O)c2ccccc2N)cc1	28µM*	9%	4%	-2	3%	1%
COCCn1c(=O)[nH]c2cc(C(=O)NCCN3CCN(c4ccccc4F)CC3)ccc2c1=O	u	328%	15%	3	-2%	2%
C[N+](C)(N)CCOCC[N+](C)(C)N	x	x	x	7	x	x
CCCCN(C)C(=O)CCC(=O)Nc1ccc2nc(N3CCOCC3)cc(C)c2c1	7.9µM*	402%	2%	12	5%	-2%
